In PubChem BioAssay AID597 (National Center for Advancing Translational Sciences (NCATS), 2007) one finds GFP derepression (activation) data, which are given here for 68 compounds.

Among all 68,000 compounds or so, about 60 (0.09%) were called active. A selection follows. Unmarked numbers belong to inactive results. Calls follow the shape of the dose curve; as a rule, active = well fitted curve in the direction sought with a large enough effect; inconclusive = small, poorly fitted or top-dose-only effect; inactive = flat fitted curve, though single readings scatter. Where a SMILES comes first, the peptide text is derived from it. The star is where a group is joined. Bz = O=C(c1ccccc1)*

The test can be described thus: qHTS Assay for Epigenetic Modulators. Also: % of control where 0% means no effect. To be noted: mouse C127i GFP locus derepression, cytometry, 30 h; series mostly up to 46.1 µM. The source says: NIH Molecular Libraries Screening Centers Network [MLSCN] NIH Chemical Genomics Center [NCGC] MLSCN Grant: 1 X01 MH079860-01 Assay Provider: Elisabeth D. Martinez, University of Texas SW Medical Center NCGC Assay Overview: The Locus Derepression assay detects the derepression of a GFP reporter that is stably integrated in a region of the genome of murine c127i mammary cells that is presumably silenced. GFP transcription in this construct is controlled by a CMV promoter, which normally is strong and constitutively active. However, this line was selected for lack of constitutive expression of the GFP protein. GFP production can be induced by incubating the cells with histone deacetylase or DNA methyltransferase inhibitors. Compounds that cause derepression of the locus to express GFP are identified by enumerating GFP positive cells using a laser-scanning microplate cytometer. For further details of this screen and follow-up characterization, see R.L. Johnson, W. Huang, A. Jadhav, C.P. Austin, J. Inglese, E.D. Martinez, A Quantitative High-Throughput Screen Identifies Potential Epigenetic Modulators of Gene Expression, Analytical Biochemistry (2008) 375(2):237-48.
NCGC Assay Protocol Summary: Two hundred and fifty cells in 5 uL per well were dispensed into black, clear-bottom 1536-well plates. Twenty-three nL compound was transferred to the assay plate and cells were incubated 30 hours at 37 C. Medium was removed, cells were washed two times with PBS, and GFP-positive cells were enumerated as fluorescent objects between the sizes of 20 to 120 um width and depth using an Acumen Explorer. Keywords: NIH Roadmap, MLSCN, MLI, MLSMR, qHTS, NCGC, qHTS, HDAC, DNMT, HAT, DNA methyltransferases, histone acetyl transferases, histone deacetylases
In general terms: In qHTS, concentration-response curves come from the screen itself.
With `O=c1oc2c(CN3CCCCC3)c(O)ccc2c2c1CCCCC2`, the GFP derepression (activation) result is “inactive”.

On to `COc1ccc(C2N=C(N)N=C(N)N2c2ccccc2)cc1OC` (stereo not drawn), for which the GFP derepression (activation) entry is “inactive”. With `O=C(O)COc1c(Cl)cc(Cl)c2cccnc12` the figure was 5.8% [at 9.22 µM]; with `CCn1c(SCC(=O)Nc2ccc3c(c2)OCCO3)nc2c(c1=O)SC(C)C2` (stereo not drawn), “inactive”; with `Cn1c(=S)c2[nH]c(SCCCc3ccccc3)nc2n(C)c1=O`, -3.4% [at 9.22 µM]. With `COc1cccc(Cn2c(=O)c(-c3ccccc3)nc3cnc(OC)nc32)c1` the figure was 10.8% [at 9.22 µM]. With `CCCC(C(=O)OCCN(CC)CC)(c1ccccc1)c1ccccc1` the entry was “inactive”; with `O=C(OCCN1CCOCC1)C1(c2ccccc2)CCCCC1`, “inactive”; with `O=C(c1cc(C(F)(F)F)cc(C(F)(F)F)c1)N1CCC2(CCCN(Cc3ccncc3)C2)CC1`, 2.2% [at 9.22 µM].

Regarding `O=C(O)CCC(=O)Nc1ccc(N2CCOCC2)cc1`, the GFP derepression (activation) entry is “inactive”. Regarding `COCCn1c(=O)c(-c2cc(F)cc(F)c2)nc2cnc(N3CCNCC3)nc21`, the GFP derepression (activation) is -0.5% [at 9.22 µM]. With `CN(C)C(=O)c1ccc(-c2cncnc2Nc2ccccc2)cc1` the figure was 5.7% [at 9.22 µM].

Turning to `COc1ccc(NC(=O)CSc2nnc(-c3cccs3)n2Cc2ccco2)cc1OC`, the GFP derepression (activation) result was “inactive”.

Turning to `CCOC(=O)N1CCN(C(=O)c2n[nH]c(=O)c3ccccc23)CC1`, the GFP derepression (activation) result is “inactive”.

`CC(=O)Nc1ccc(S(=O)(=O)N2CCSCC2)cc1`: the GFP derepression (activation) entry was “inactive”. In the case of `CCOc1ccc(NS(=O)(=O)c2ccc(OCC(=O)NCCCOC)cc2)cc1`, the GFP derepression (activation) result was “inactive”. Regarding `COc1ccc(C(=O)N/N=C2/C(=O)c3c(C)cc(C)cc3CC2(C)C)cc1`, the GFP derepression (activation) is 3.4% [at 9.22 µM]. With `N#Cc1cc2[nH]c(=O)c(=O)[nH]c2cc1[N+](=O)[O-]` the entry was “inactive”; with `N/C(=N\c1nc2ccccc2o1)NC(=O)C(Cc1ccccc1)N1C(=O)c2ccccc2C1=O` (stereo not drawn), “inactive”; with `CCCNS(=O)(=O)c1ccc(CCC(=O)NCc2cccnc2)cc1`, “inactive”. The value for `Cc1nc2ccc(S(=O)(=O)NCC(=O)NCCN3CCCCC3C)cc2s1` (stereo not drawn) was “inactive”.

In the case of `N#Cc1cccc(-c2nc3cnc(N4CCNCC4)nc3n(C3CC3)c2=O)c1`, the GFP derepression (activation) was -5% [at 9.22 µM]. With `COc1ccc(C2OC(=O)CC2C(=O)NC(C)C)cc1` (stereo not drawn) the entry was “inactive”; with `O=C(NCC12CC3CC(C1)CC(CNC(=O)N1CCCC1)(C3)C2)N1CCCC1`, “inactive”; with `C[C@]1(O)CC[C@H]2[C@H]3CC=C4N5CCN=C5CC[C@@]4(C)[C@H]3CC[C@@]21C`, -3.4% [at 9.22 µM]. With `COCCn1c(=O)c(C)nc2cnc(N(C)C)nc21` the figure was 2.3% [at 9.22 µM]. The value for `CN1CCCc2cc(C#N)c(=O)[nH]c21` was “inactive”. Turning to `CCCc1[nH]nc2c1C(c1ccc(OC(=O)c3ccco3)cc1)C(C#N)=C(N)O2` (stereo not drawn), the GFP derepression (activation) result was “inactive”. The value for `CCCCOc1ccc(-c2nnc(-c3ccco3)o2)cc1` was “inactive”. The value for `CC(C)NC(=O)N1CC[C@@]2(CCCN(C(=O)c3cccn3C)C2)C1` was 2.2% [at 9.22 µM]. With `O=S(=O)(NCc1ccc2c(c1)OCO2)c1cccc2nsnc12` the entry was “inactive”. As for `COc1ccc(CNC(=O)c2c(C)cc(=O)oc2C)cc1OC`, the GFP derepression (activation) entry was “inactive”.

Turning to `Cc1cccc(CC(=O)Nc2c3c(nn2-c2cccc(Cl)c2)CS(=O)C3)c1` (stereo not drawn), the GFP derepression (activation) entry was “inactive”. The value for `Cc1nn(C)c(C)c1S(=O)(=O)N1CCc2ccccc21` was “inactive”; that for `Cc1nc2cnc(N3CCNCC3)nc2n(CCc2ccccc2)c1=O` was 8.1% [at 9.22 µM]. The value for `Clc1ccc(C(c2ccc(Cl)cc2)n2cc[n+](C[C@@H](OCc3ccc(Cl)cc3Cl)c3ccc(Cl)cc3Cl)c2)cc1` was “inactive”; that for `C=CCSC1=C(C#N)C(c2cc(Br)c(O)c(OC)c2)CC(=O)N1` (stereo not drawn) was “inactive”; that for `CN(C)CCSS(=O)(=O)O` was 0.1% [at 9.22 µM]. The value for `CC(NC(=O)CSc1nc2c(cc1C#N)CN(C)CC2)c1ccccc1` (stereo not drawn) was “inactive”; that for `CCNC(=O)CN(c1ccc(C)cc1)S(=O)(=O)c1ccc(SC)cc1` was “inactive”. Consider `CC(=O)c1sc2nc(SCC(=O)N3CCCCC3)[nH]c(=O)c2c1C`, for which the GFP derepression (activation) entry was “inactive”. With `Cn1cccc1C1(C(F)(F)F)NCCNC1=O` (stereo not drawn), the GFP derepression (activation) result was “inactive”. The value for `CCOC(=O)N1CCN(C(=O)c2nn(-c3ccc(C)cc3)c(=O)c3c2c2ccccc2n3C)CC1` was “inactive”; that for `COc1ccccc1CNC(=O)CCCNS(=O)(=O)c1cccc2nsnc12` was “inactive”. The value for `O=C(c1ccc(O)cc1)c1ccc(C(=O)O)c(C(=O)O)c1` was “inactive”. With `CCOC(=O)CNC(=O)CSc1nnnn1-c1cc(C)ccc1C` the entry was “inactive”; with `COc1ccc(S(=O)(=O)Nc2c(C)n(C)n(-c3ccccc3)c2=O)cc1`, “inactive”; with `COc1ccc(C(C(O)C(=O)c2c[nH]c3ccccc23)N2CCN(c3ccccc3)CC2)cc1` (stereo not drawn), “inactive”.

Regarding `Cn1c(=O)[nH]c(=O)c2c1nc(N(CCO)Cc1ccccc1)n2Cc1ccccc1Cl`, the GFP derepression (activation) result is “inactive”. Regarding `Cn1c(=O)cc(SCC(=O)N2CCN(C(=O)c3ccco3)CC2)c2ccccc21`, the GFP derepression (activation) entry is “inactive”. The value for `COc1ccc(OC)c(CNC(=O)C2CCCN(c3nc4ccccc4o3)C2)c1` (stereo not drawn) was “inactive”. The value for `Cn1cc(-c2nc3cnc(N4CCNCC4)nc3n(CCC#N)c2=O)c2ccccc21` was 7.6% [at 9.22 µM]; that for `CCOCCc1c(O)nc(SCC(=O)NCc2ccco2)[nH]c1=O` was “inactive”; that for `N#CC(C(N)=O)=C1CCC2(CC1)OCCCCO2` was “inactive”. With `COC(=O)c1ccc(C2NC(=O)NC(C)=C2C(=O)N(C)C)cc1` (stereo not drawn) the entry was “inactive”; with `CCn1c2c(c3ccc(OC)cc31)CCCC2=O`, “inactive”; with `COc1ccc(S(=O)(=O)NC(CC(=O)NCc2ccccc2OC)c2ccco2)cc1` (stereo not drawn), “inactive”. Regarding `O=C(NC(Cc1ccccc1)C(=O)N1CCCC1C(=O)O)c1ccccc1` (stereo not drawn) (Bz-Phe-Pro-OH; configuration not given here), the GFP derepression (activation) entry was “inactive”. The value for `Cc1nc2cnc(Oc3cccc(Cl)c3)nc2n(C2CC2)c1=O` was -2.7% [at 9.22 µM]. With `C[C@H]1O[C@@H](CC(=O)O)Cc2c1c(O)c1c(O)cc(-c3cc(=O)c4c(=O)c5c(c(=O)c=4c3=O)C[C@H](CC(=O)O)O[C@@H]5C)c(O)c1c2O` the figure was 10.3% [at 9.22 µM]. With `CNc1cc(-c2c(C)noc2C)ncn1` the figure was 0% [at 9.22 µM]. On to `O=C(c1c(Cl)nc2sccn12)N1CCCc2ccccc21`, for which the GFP derepression (activation) entry was “inactive”. Consider `Cc1ccc2[nH]c(=O)c(-c3nc4c(C)cccn4c3NCc3ccco3)cc2c1`, for which the GFP derepression (activation) entry is “inactive”. Consider `COc1ccc(CNc2ncncc2-c2ccccc2C)c(OC)c1`, for which the GFP derepression (activation) is 0% [at 9.22 µM].

With `CCOC(=O)c1[nH]c2ccccc2c1N=C(C)N(CC)CC`, the GFP derepression (activation) result was “inactive”. With `Fc1ccc(Cn2nnnc2C(c2cccs2)N2CCCCCC2)cc1` (stereo not drawn) the entry was “inactive”; with `COc1ccc2[nH]c(=O)c(CN(CC3CCCO3)C(=O)Nc3ccccc3)cc2c1` (stereo not drawn), “inactive”; with `COc1ccc2[nH]cc(CCNc3ncnc4ccc(-c5ccccc5CN(C)C)cc34)c2c1`, -5.2% [at 9.22 µM].
